From PubChem BioAssay
The list is not random: actives were taken first. Their share in the collection is about 1.7%.
GLP1R cytotox = cytotoxic in the GLP-1 receptor inverse agonist counter-screen | HEK293 cAMP-luciferase reporter cells, luminescence, 24 h | Potency, µM (series often up to 38.3 µM), for the others: at the top dose activity change, negative = inhibition, most hits filed as inhibitors | 410,000 tested, 0.13% active | AID 624418;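 further: loss of luciferase light is scored as toxicity; on the % scale 0 is the no-effect control and ±100 the full control effect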
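Here, cytotoxicity is scored as loss of luminescence. The MLSMR collection was tested on cells seeded in medium containing 10% Nu serum, with a 24 hr compound exposure preceded by 12 hours of culture.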
PTHR1 ag = activates the human parathyroid hormone receptor PTHR1; Potency, µM (top dose mostly 115 µM), inactives show at the top dose activation, hits mostly activators; AID 743266; 410,000 tested, 0.075% active; HEK293 GP2 PTHR1 cells, GloSensor cAMP luminescence, 1 h; Q03431; further: nearly all actives have a fitted effect of over 55% in size
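HEK-293-derived GP2 cells expressing PTHR1 and a GloSensor cAMP reporter, 3,000/well, plated overnight, given luciferin plus IBMX (each 0.5 mM as added) for 1 h at 37 °C, then compound for 1 h at 37 °C. Luminescence was read after 15 min at room temperature.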
GLP-1R agonist = activates the human GLP-1 receptor; 380,000 tested, 0.007% active; AID 624172; HEK293 GLP-1R CRE-luciferase, luminescence, 4-6 h; cells express a hypersensitive GLP-1R form; Potency, µM (titrated, usually from 45.6 µM), for inactives: top-dose activation, most hits filed as activators; further: % of control where 0% means no effect
Target sequence (P43220 whole entry, looked up): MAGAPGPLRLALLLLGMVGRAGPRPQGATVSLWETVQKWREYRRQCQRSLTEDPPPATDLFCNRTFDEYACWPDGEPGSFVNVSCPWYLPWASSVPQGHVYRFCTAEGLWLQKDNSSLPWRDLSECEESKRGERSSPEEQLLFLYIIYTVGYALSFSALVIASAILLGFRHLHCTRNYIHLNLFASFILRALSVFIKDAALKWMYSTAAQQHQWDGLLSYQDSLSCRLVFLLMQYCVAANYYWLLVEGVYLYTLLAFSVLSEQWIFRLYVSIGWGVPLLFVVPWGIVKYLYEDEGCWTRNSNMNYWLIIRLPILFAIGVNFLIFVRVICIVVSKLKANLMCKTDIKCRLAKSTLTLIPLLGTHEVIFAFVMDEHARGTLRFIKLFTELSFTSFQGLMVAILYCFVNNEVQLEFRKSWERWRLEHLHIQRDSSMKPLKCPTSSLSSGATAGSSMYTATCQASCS
GLP1R inv ag = GLP-1 receptor (human) inverse agonism; P43220; HEK293 GLP-1R CRE-luciferase, luminescence, 24 h; GLP-1R form is constitutively active; Potency, µM (doses to about 38.3 µM), for inactives: top-dose activity change, negative = inhibition, actives largely listed as inhibitors; 410,000 tested, 1.6% active; AID 624417; further: on the % scale 0 is the no-effect control and ±100 the full control effect; nearly all actives have a fitted effect of over 55% in size
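Cells are plated, allowed 12 hours at 37 deg C, then treated with compounds for 24 hr before luciferase detection reagent is added and luminescence is read after 12 min at room temperature. The HEK293 line carries constitutively active GLP-1R with a cAMP-responsive reporter.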
* hit, by the source's call; i = inactive; ? = inconclusive; · = not tested or not shown; [ ] = another dose, or the depositor's remark. The call rests on the fitted dose curve; in most records, active means well fitted curve in the direction sought with a large enough effect; inconclusive means small, poorly fitted or top-dose-only effect, or another doubt; inactive means no such curve, though single readings can be large; an effect the other way counts as inactive or inconclusive. Potency means the concentration at half of the fitted maximal effect.

SMILES	GLP1R cytotox	PTHR1 ag	GLP-1R agonist	GLP1R inv ag
C=CS(=O)(=O)N(Cc1ccc(Cl)c(Cl)c1)C[C@@H](O)CO	?	i	3%	6.3µM*
Cc1cc(C)cc(NC(=O)Nc2cc(-c3ccccc3)nn2C)c1	-15%	-7%	22%	8.9µM*
COc1ccc(-c2csc(C(O)c3ccc(F)c(F)c3)n2)cc1 (stereo unspecified)	-7%	-38%	8%	11µM*
CCOC(=O)COc1ccc(Br)cc1/C=C/c1[nH]c(=O)[nH]c(=O)c1[N+](=O)[O-]	?	-19%	-6%	10µM*
O=C(c1cc2c(s1)CCCC2)N1CCN(S(=O)(=O)c2ccccc2C(F)(F)F)CC1	-9%	-31%	7%	10µM*
Cc1ccc(Nc2nc(-c3ccccc3)cs2)nc1	-14%	-36%	0%	?
CCN(CC)CCCNC(=O)c1cn(CC)c2ccc(S(=O)(=O)N3CCC(C)CC3)cc2c1=O	-7%	-1%	-2%	-13%
Cc1ccc(CCNC(=O)CCCn2c(=O)c3cccn3c3ccc(F)cc32)cc1	6%	-24%	·	-5%
CCCc1ccc(S(=O)(=O)N2CCC(c3nnc(-c4cccc(C)c4)o3)CC2)cc1	2%	-23%	·	?
CC1(C(=O)NCc2ccccc2)Cc2c(-c3ccc(C(N)=O)cc3)ccnc2O1 (stereo unspecified)	?	-7%	20%	6.3µM*
CC(C)[C@H](NC(=O)OC(C)(C)C)c1cc(C(=O)NCCc2c[nH]c3ccccc23)c(N)s1	-2%	-7%	·	-23%
CO[C@H]1[C@@H](O)[C@H](N)[C@@H](O[C@H]2O[C@@H]([C@H](C)N)CC[C@H]2N)[C@H](O)[C@@H]1N(C)C(=O)CN	·	·	-2%	·
CCOC(=O)c1cc(N2CCCCC2)nc2ccccc12	225%	i	1%	7.9µM*
CC(=O)OC1CCC2(C)C(COc3ccc4ccc(=O)oc4c3)C(C)(O)CCC2C1(C)C (stereo unspecified)	-16%	i	-1%	11µM*
COc1cccc(/C=C2\SC(=S)N(CCCC(=O)N3CCCC3)C2=O)c1	?	-27%	-5%	5µM*
C/C(=N\NC(=O)c1c[nH]c2ccccc12)c1ccccn1	7%	-8%	3%	?
CCCCOc1ccc(C(C)NC(=O)c2cccc(Nc3nc4ccccc4n4nnnc34)c2)cc1 (stereo unspecified)	-3%	-3%	·	13%
CC(C(=O)Nc1ccc(F)c(Cl)c1)N1Cc2ccccc2C1=O (stereo unspecified)	-3%	-24%	·	-20%
COC(=O)c1sc2cccc(F)c2c1S(=O)(=O)Nc1cc(C)c(Cl)cc1OC	4%	-10%	·	?
O=C(C=Cc1ccccc1O)c1ccccc1O	-16%	-23%	6%	7.9µM*
O=C(Cc1c(F)c(F)c(F)c(F)c1F)Nc1nc(-c2ccccc2)cs1	?	-95%	-2%	7.1µM*
COc1cccc(NC(=O)n2nc(N)cc2-c2ccc(Cl)cc2)c1	?	i	-2%	10µM*
Cc1ccc(Cn2c(C(C)Nc3nc(-c4ccc(F)cc4)cs3)nc3cc(Cl)c(Cl)cc32)cc1 (stereo unspecified)	-24%	16%	-6%	11µM*
CCn1c(=O)c2cc(C(=O)Nc3cc(C)c(Cl)cc3OC)sc2c2ccccc21	0%	i	0%	6%
O=c1c2ccccc2ncn1-c1ccc([N+](=O)[O-])cc1[N+](=O)[O-]	-24%	-15%	0%	5.6µM*
SMILES	GLP1R cytotox	PTHR1 ag	GLP-1R agonist	GLP1R inv ag
Cn1cc(CN2CCC(C(=O)Nc3ccc(Oc4ccccc4F)cc3)CC2)cn1	23%	i	-3%	11µM*
O=C(CNc1cccc(S(=O)(=O)N2CCCC2)c1)Nc1ccc(C(F)(F)F)cc1	10%	-37%	-4%	10µM*
O=S1(=O)CCS(=O)(=O)C1c1ccccc1	?	3%	-9%	11µM*
COc1ccc(OCCSc2nnc(CCNC(=O)c3ccc(OC)cc3)n2C)cc1	1%	-16%	4%	7%
COC(=O)c1cc2sc(C)cc2n1Cc1nc(-c2ccc(C)cc2)oc1C	8%	i	·	15%
N/C(=N\OC(=O)c1ccc(Cl)cc1[N+](=O)[O-])c1ccccn1	?	-62%	1%	?
CCC(C(=O)N1CCN(c2cccc(Cl)c2)CC1)c1ccccc1 (stereo unspecified)	-21%	-12%[57.5 µM]	-3%	5µM*
